Laboratory results as given in PubChem BioAssay (NCATS).
Inconclusive results are not listed. Unless noted, calls follow the shape of the dose curve; as a rule, active = well fitted curve in either direction with a large enough effect (not every such curve was filed as active); inconclusive = small, poorly fitted or top-dose-only effect, or another doubt; inactive = flat fitted curve, though single readings scatter.

How the values were obtained:
[1] = AP1 Signaling Pathway (AID 357); details: ME-180 AP-1-bla reporter, EGF-induced, beta-lactamase ratio, 5 h; at 17.2 µM (top of the series) unless noted;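 also: ME-180 reporter cells stimulated with EGF at its EC50 level; % is scaled to controls: 0 for no effect and ±100 for the full control effect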
Outline: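 Cells are seeded overnight, exposed to compound titrations and an EC50 level of EGF for 5 hours at 37 °C, then loaded with CCF4 dye for 2.5 hours. Beta-lactamase activity under the AP-1 element is read as a blue/green ratio.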

[2] = Stat Signaling Pathway (AID 446); details: ME-180 SIE beta-lactamase reporter, IL-6 stimulated, 5 h; at 17.2 µM (top of the series) unless noted;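 also: ME-180 cervical cancer cells given 40 pM IL-6 alongside compound; SIE-controlled beta-lactamase reporter measured as 460/530 nm FRET emission ratio; % is scaled to controls: 0 for no effect and ±100 for the full control effect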
Outline: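 ME-180 cells carrying a SIE-driven beta-lactamase reporter are stimulated with 40 pM IL-6 for 5 h at 37C in the presence of compound. The 460/530 nm FRET substrate ratio is read after 2.5 h at RT. Data are normalised to 300 pM IL-6 and to 125 nM JAK inhibitor controls.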

[3] = target: Glucocorticoid receptor (Homo sapiens) (UniProt P04150); experiment: GR-GFP Redistribution (AID 450;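 active = compounds whose dose series gives a full or clear partial fitted curve of increased nuclear translocation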; also: potency is read from the fitted curve at half-maximal effect)
Glucocorticoid receptor (Homo sapiens), sequence (P04150 whole entry, looked up): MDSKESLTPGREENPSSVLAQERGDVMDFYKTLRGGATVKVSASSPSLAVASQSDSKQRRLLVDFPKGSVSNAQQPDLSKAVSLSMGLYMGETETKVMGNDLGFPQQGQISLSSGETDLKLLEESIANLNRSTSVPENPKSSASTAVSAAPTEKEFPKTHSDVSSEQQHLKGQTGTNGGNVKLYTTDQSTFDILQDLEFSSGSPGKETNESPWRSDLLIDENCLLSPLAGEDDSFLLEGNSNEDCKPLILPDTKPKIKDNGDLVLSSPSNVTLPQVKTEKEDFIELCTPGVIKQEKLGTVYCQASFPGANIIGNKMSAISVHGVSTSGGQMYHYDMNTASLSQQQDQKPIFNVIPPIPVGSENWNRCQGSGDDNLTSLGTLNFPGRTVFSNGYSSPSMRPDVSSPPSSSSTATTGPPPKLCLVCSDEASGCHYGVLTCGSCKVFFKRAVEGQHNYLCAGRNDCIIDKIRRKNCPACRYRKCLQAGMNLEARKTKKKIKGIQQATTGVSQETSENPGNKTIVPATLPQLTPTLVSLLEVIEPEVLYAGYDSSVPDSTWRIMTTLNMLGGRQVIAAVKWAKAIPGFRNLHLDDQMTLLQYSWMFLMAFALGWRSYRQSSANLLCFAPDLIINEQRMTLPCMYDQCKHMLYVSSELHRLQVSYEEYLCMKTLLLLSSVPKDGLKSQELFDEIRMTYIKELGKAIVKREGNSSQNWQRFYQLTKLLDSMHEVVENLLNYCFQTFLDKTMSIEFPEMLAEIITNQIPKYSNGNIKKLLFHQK

COc1ccc(CSC2=NCCN2)cc1Cl
inactive: activity change, negative = inhibition [1] 15.6% | activity, negative = inhibition [2] 8.84% | Potency [3] > 20.6 µM

COc1ccc2c(c1OC)C(=O)N1c3ccccc3C(=O)N(c3ccccc3F)C21 (centres undefined)
inactive: activity change, negative = inhibition [1] -4.99% | activity, negative = inhibition [2] -18.4% | Potency [3] > 20.6 µM

Cn1c(N2CCOCC2)nc2c1c(=O)n(Cc1ccc(Cl)cc1)c(=O)n2C
inactive: activity change, negative = inhibition [1] 1.13% | activity, negative = inhibition [2] 23.9% | Potency [3] > 20.6 µM

CSc1nc2[nH]c3c(c2c2nnnn12)CCCC3
inactive: activity change, negative = inhibition [1] -20.6% | activity, negative = inhibition [2] -10.8% | Potency [3] > 20.6 µM

N#CCSc1nc2sc3c(c2c(=O)n1C1CCCCC1)CCCC3
inactive: activity change, negative = inhibition [1] -7.41% | activity, negative = inhibition [2] 6.22% | Potency [3] > 20.6 µM

Cc1cc(C)n(C2CCCCC2OC(=O)c2ccccc2)n1 (centres undefined)
inactive: activity change, negative = inhibition [1] 7.47% | activity, negative = inhibition [2] 3.83% | Potency [3] > 20.6 µM

CC1(C)Cc2c(c(-c3ccco3)[nH]c(=O)c2C#N)CS1
inactive: activity change, negative = inhibition [1] -2.31% | activity, negative = inhibition [2] 11.6% | Potency [3] > 20.6 µM

CCOC(=O)NC(Nc1cc(C)on1)(C(F)(F)F)C(F)(F)F
inactive: activity change, negative = inhibition [1] 20.3% | activity, negative = inhibition [2] 12.3% | Potency [3] > 20.6 µM

CCCc1nc(N2CCCC2)c(C#N)c2c1CCCC2
inactive: activity change, negative = inhibition [1] -2.98% | activity, negative = inhibition [2] 10.3% | Potency [3] > 20.6 µM

c1coc(-c2nnc3sc(Cc4cccs4)nn23)c1
inactive: activity change, negative = inhibition [1] -15.4% | activity, negative = inhibition [2] -17.3% | Potency [3] > 20.6 µM

CCCOc1ccc(Cc2nn[nH]n2)cc1
inactive: activity change, negative = inhibition [1] 6.52% | activity, negative = inhibition [2] 2.28% | Potency [3] > 20.6 µM

CCCc1cc(C(=O)Cc2ccc(F)cc2)c(O)cc1O
inactive: activity change, negative = inhibition [1] -28% | activity, negative = inhibition [2] -25.5% | Potency [3] > 20.6 µM

CC(C)Sc1nc(N2CCCC2)c2c(c1C#N)CC(C)(C)OC2
inactive: activity change, negative = inhibition [1] -10.5% | activity, negative = inhibition [2] -9.04% | Potency [3] > 20.6 µM

CC(C)C1=C2OC(N)=C(C#N)C(C#N)=C2C(C)CC1 (centres undefined)
inactive: activity change, negative = inhibition [1] -2.44% | activity, negative = inhibition [2] 5.25% | Potency [3] > 20.6 µM

Cc1cn2c(-c3ccncc3)nnc2s1
inactive: activity change, negative = inhibition [1] -4.06% | activity, negative = inhibition [2] -2.66% | Potency [3] > 20.6 µM

CCOC(=O)c1[nH]c2ccc(OC)cc2c1NC(=O)CCN1CCc2ccccc2C1
inactive: activity change, negative = inhibition [1] -5.08% | activity, negative = inhibition [2] -3.49% | Potency [3] > 20.6 µM

Cn1c(=O)c2c(nc(NCc3ccco3)n2Cc2ccc(Cl)cc2Cl)n(C)c1=O
inactive: activity change, negative = inhibition [1] 4.86% | activity, negative = inhibition [2] -17.6% | Potency [3] > 20.6 µM

OCCNc1nc(-c2ccccc2)c2ccccc2n1
inactive: activity change, negative = inhibition [1] -11.6% | activity, negative = inhibition [2] -4.38% | Potency [3] > 20.6 µM

CCC(=O)Nc1cccc(-c2nnc(SCC(=O)NCc3ccco3)n2C)c1
inactive: activity change, negative = inhibition [1] -2.45% | activity, negative = inhibition [2] -2.86% | Potency [3] > 20.6 µM

COC(=O)CN(c1nc(C)c(Br)c(OC)n1)S(=O)(=O)c1ccc(C)cc1
inactive: activity change, negative = inhibition [1] -6.01% | activity, negative = inhibition [2] 7.73% | Potency [3] > 20.6 µM

CCOc1cccc(-c2nnc3sc(-c4cc(OC)c(OC)c(OC)c4)nn23)c1
inactive: activity change, negative = inhibition [1] 3.58% | activity, negative = inhibition [2] -10.4% | Potency [3] > 20.6 µM

Nc1nc2n(n1)C(c1cccs1)CC(c1ccc(F)cc1)N2 (centres undefined)
inactive: activity change, negative = inhibition [1] 5.72% | activity, negative = inhibition [2] 1.08% | Potency [3] > 20.6 µM

COc1ccccc1N1CCN(CCCCOc2ccc(F)cc2)CC1
inactive: activity change, negative = inhibition [1] 18.8% | activity, negative = inhibition [2] 5.73% | Potency [3] > 20.6 µM

CCSc1nc2sc3c(c2c(=O)n1C1CCCCC1)CCN(C)C3
inactive: activity change, negative = inhibition [1] 4.46% | activity, negative = inhibition [2] 24.3% | Potency [3] > 20.6 µM

CCOC(=O)C1CCN(c2nc3ccccc3nc2C(C#N)C(=O)OC(C)COC)CC1 (centres undefined)
inactive: activity change, negative = inhibition [1] -6.33% | activity, negative = inhibition [2] -12.7% | Potency [3] > 20.6 µM

CCCc1cc(NCCCCO)n2c(nc3ccccc32)c1C#N
inactive: activity change, negative = inhibition [1] -18.6% | activity, negative = inhibition [2] -4.18% | Potency [3] > 20.6 µM

CCN(CC)c1nc(-c2cccc(OC)c2O)nc2ccccc12
inactive: activity change, negative = inhibition [1] -20.9% | activity, negative = inhibition [2] -20% | Potency [3] > 20.6 µM

Cc1ccc(S(=O)(=O)N2CCC(N3CCCCCC3)CC2)cc1
inactive: activity change, negative = inhibition [1] 15.1% | activity, negative = inhibition [2] 10.2% | Potency [3] > 20.6 µM

C=C(C)CSc1nnc2n(C)c(=O)c3c4c(sc3n12)CCC4
inactive: activity change, negative = inhibition [1] -2.43% | activity, negative = inhibition [2] 2.61% | Potency [3] > 20.6 µM

CCOC(=O)C1=C(CSc2nc3c(cc2C#N)CCC3)OC(N)=C(C#N)C1c1ccccc1 (centres undefined)
inactive: activity change, negative = inhibition [1] 0.107% | activity, negative = inhibition [2] -16.4% | Potency [3] > 20.6 µM

CCc1cc(=O)oc2c(CN3CCN(C)CC3)c(O)c(Cl)cc12
inactive: activity change, negative = inhibition [1] 12.5% | activity, negative = inhibition [2] 2.51% | Potency [3] > 20.6 µM

Cc1ccc(/C(O)=C2/C(=O)C(=O)N(Cc3ccco3)C2c2cccs2)cc1 (centres undefined)
inactive: activity change, negative = inhibition [1] 2.29% | activity, negative = inhibition [2] -12.7% | Potency [3] > 20.6 µM

CC1(C)Cc2c(c(N3CCCCC3)[nH]c(=S)c2C#N)CS1
inactive: activity change, negative = inhibition [1] 3.57% | activity, negative = inhibition [2] -3.22% | Potency [3] > 20.6 µM
